Experimental data from PubChem BioAssay (NCI).
“And” between values parts separate entries of the source, which are not always exact repeats. Identical values can stand only once. The panel holds about 83,000 compounds, 20% with a hit somewhere; the sample as a whole holds those more often.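 Step 1: grow cells in 96-well plates. Step 2: add test compound at a single concentration. Step 3: incubate 48 h. Step 4: record percent growth.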 The source made the active and inactive calls. The calls were made as follows: active = growth percent below 10; inactive = the rest.

Tests used:
Experiment in all cases: NCI-60 one-dose screen, 48 h (100 = growth as untreated, 0 = no growth, -100 = all killed)
Conditions in all cases: 10 µM unless noted
NCI-H23 lung = test system: NCI-H23 lung
NCI-H226 lung = test system: NCI-H226 lung
NCI-H322M lung = test system: NCI-H322M lung
HOP-62 NSCLC = test system: HOP-62 NSCLC
NCI-H460 lung = test system: NCI-H460 lung
HOP-92 NSCLC = test system: HOP-92 NSCLC
A549/ATCC NSCLC = test system: A549/ATCC NSCLC
786-0 renal = test system: 786-0 renal
COLO 205 colon = test system: COLO 205 colon
NCI-H522 lung = test system: NCI-H522 lung

Measured: growth

CC[C@H](C)[C@H](NC(=O)c1ncccn1)C(=O)N(C)[C@H](C[C@@H](OC(C)=O)c1nc(C(=O)N[C@@H](Cc2ccccc2)C[C@H](C)C(=O)OC)cs1)C(C)C
active: COLO 205 colon 4.56%
inactive: NCI-H23 lung 40.9% | NCI-H226 lung 51.2% | NCI-H322M lung 42% | HOP-62 NSCLC 22.8% | NCI-H460 lung 10.8% | HOP-92 NSCLC 33.5% | A549/ATCC NSCLC 32.9% | 786-0 renal 38.5%

CC(=O)OC1CC2(O)C(CCC3(C)C(c4ccc(=O)oc4)CCC32O)C2(C)CCC(OC3OC(CO)C(O)C(O)C3O)C=C12 (stereo not drawn)
active: NCI-H23 lung -57.2% | NCI-H226 lung -91.6% | NCI-H322M lung -81.6% | HOP-62 NSCLC -70.7% | NCI-H460 lung -75.3% | HOP-92 NSCLC -24.2% | A549/ATCC NSCLC -72.9% | 786-0 renal -74.6% | COLO 205 colon -47.1%

ClC1OC(Cl)(Cl)C(Cl)(Cl)OC1(Cl)Cl (stereo not drawn)
inactive: NCI-H23 lung 98.6% | NCI-H226 lung 94.7% | NCI-H322M lung 100% | HOP-62 NSCLC 104% | NCI-H460 lung 128% | NCI-H522 lung 89.4% | A549/ATCC NSCLC 102% | 786-0 renal 109% | COLO 205 colon 110%

c1ccc2c(c1)O[As](O[As]1Oc3ccccc3O1)O2
inactive: NCI-H23 lung 43.8% | NCI-H226 lung 65.2% | NCI-H322M lung 58.5% | HOP-62 NSCLC 50.6% | NCI-H460 lung 54.8% | 786-0 renal 25.3% | COLO 205 colon 50.3%
active: HOP-92 NSCLC -12.2%

CCOP(=O)(NC)OCC
inactive: NCI-H23 lung 95.6% | NCI-H226 lung 94.3% | NCI-H322M lung 122% | HOP-62 NSCLC 90.8% | NCI-H460 lung 104% | HOP-92 NSCLC 74.5% | A549/ATCC NSCLC 114% | 786-0 renal 92.1% | COLO 205 colon 117%

CCCCOCCOP(=O)(OCCOCCCC)OCCOCCCC
inactive: NCI-H23 lung 101% | NCI-H226 lung 90.6% | NCI-H322M lung 120% | HOP-62 NSCLC 91.6% | NCI-H460 lung 99.3% | HOP-92 NSCLC 111% | 786-0 renal 110% | COLO 205 colon 105%

C=CC1CN2CCC1CC2C(O)c1ccnc2ccccc12 (stereo not drawn)
inactive: NCI-H23 lung 24.4% | NCI-H226 lung 112% | NCI-H322M lung 145% | HOP-62 NSCLC 121% | NCI-H460 lung 118% | NCI-H522 lung 24.2% | 786-0 renal 108% | COLO 205 colon 104%

Cc1cc[n+](CCc2ccccc2)cc1
inactive: NCI-H23 lung 90.5% and 111% | NCI-H322M lung 96% and 96.5% | HOP-62 NSCLC 87.9% and 114% | NCI-H460 lung 110% and 103% | NCI-H522 lung 94.8% and 85.5% | 786-0 renal 89.7% and 100% | COLO 205 colon 127% and 119%

O=[N+]([O-])c1ccc(P(=O)(O)O)cc1
inactive: NCI-H23 lung 105% | NCI-H226 lung 97.6% | NCI-H322M lung 101% | NCI-H460 lung 103% | HOP-92 NSCLC 85% | NCI-H522 lung 92.3% | A549/ATCC NSCLC 103% | 786-0 renal 96% | COLO 205 colon 103%

N#CC(C#N)=C(C#N)C#N
inactive: NCI-H23 lung 106% | NCI-H226 lung 101% | NCI-H322M lung 103% | HOP-62 NSCLC 108% | NCI-H460 lung 106% | A549/ATCC NSCLC 99.9% | 786-0 renal 101% | COLO 205 colon 114%

COC12CC3(C)C(C4=CC(=O)OC4)CCC3(O)C3CCC4=CC(=O)CCC4(CO1)C32 (stereo not drawn)
inactive: NCI-H23 lung 99% | NCI-H226 lung 101% | NCI-H322M lung 83% | NCI-H460 lung 113% | HOP-92 NSCLC 76.8% | NCI-H522 lung 14.7% | A549/ATCC NSCLC 98.8% | 786-0 renal 94.5% | COLO 205 colon 116%

O=[N+]([O-])c1ccc(CI)cc1
inactive: NCI-H23 lung 101% | NCI-H226 lung 94.6% | NCI-H322M lung 106% | NCI-H460 lung 101% | A549/ATCC NSCLC 101% | 786-0 renal 94% | COLO 205 colon 88.8%

CC1=C2[C@H]3OC(=O)[C@@H](C)[C@@H]3CC[C@@]2(C)C=CC1=O
inactive: NCI-H23 lung 54.5% | NCI-H226 lung 92% | NCI-H322M lung 85.8% | HOP-62 NSCLC 111% | NCI-H460 lung 116% | 786-0 renal 106% | COLO 205 colon 96.7%

C=C1C(=O)OC2CC3(C)OC3C3OC3C3=CC(OC3=O)C12 (stereo not drawn)
inactive: NCI-H23 lung 93.8% and 101% | NCI-H322M lung 98.7% and 101% | HOP-62 NSCLC 96.8% and 115% | NCI-H460 lung 114% and 105% | A549/ATCC NSCLC 93.1% and 105% | 786-0 renal 96% and 108%
active: HOP-92 NSCLC 9.95% | NCI-H522 lung -74.9% and -76.6% | COLO 205 colon -77.1%

Nc1ccc(S(=O)(=O)F)cc1
inactive: NCI-H23 lung 108% | HOP-62 NSCLC 109% | NCI-H460 lung 111% | HOP-92 NSCLC 110% | NCI-H522 lung 96.1% | A549/ATCC NSCLC 102% | 786-0 renal 94.7% | COLO 205 colon 112%

O=NN(c1ccccc1)c1ccccc1
inactive: NCI-H23 lung 98.3% | NCI-H226 lung 95% | NCI-H322M lung 94.1% | NCI-H460 lung 102% | HOP-92 NSCLC 88.1% | NCI-H522 lung 105% | A549/ATCC NSCLC 96% | 786-0 renal 105% | COLO 205 colon 110%
